Results from the supplement of paper PMC12350171.
Structures can show the parent of a compound that is named as a salt.

tested on: Haemophilus parainfluenzae; assay: growth AUC normalised to DMSO control (fraction of control); higher = less growth inhibition, active = hit call of the paper; details: 20 µM;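 active = AUC significantly below DMSO controls by Student t-fit with adjusted P under 0.01; inactive = not significantly reduced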
In short: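 Pathogens passaged twice anaerobically were inoculated at a starting OD578 of 0.01 into pre-reduced mGAM plates with drug at 20 μM and 1% DMSO, sealed with breathable membranes. Haemophilus parainfluenzae medium was supplemented with hemin and NAD. OD578 was read hourly for 24 h, with three biological replicates. Growth-curve AUC was computed by the trapezoidal rule up to the exponential-to-stationary transition and normalised to DMSO controls on the same plate.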

Row | Structure (SMILES) | growth AUC normalised to DMSO control
1 | Nc1ccccc1S(N)(=O)=O [o-Sulfanilamide] | 0.898 (inactive)
2 | NNc1nncc2ccccc12 [Hydralazine hydrochloride] | 1.03 (inactive)
3 | CCCCC(=O)O[C@H]1CC[C@H]2[C@@H]3CCc4cc(O)ccc4[C@H]3CC[C@]12C [Estradiol Valerate] | 1.06 (inactive)
4 | CCCC1C(=O)N2C(N(C)C)=Nc3ccc(C)cc3N2C1=O (stereo not drawn) [Azapropazone] | 0.968 (inactive)
5 | CNC[C@H](O)[C@@H](O)[C@H](O)[C@H](O)CO [Meglumine] | 1.05 (inactive)
6 | Nc1nc(=O)c2c([nH]1)NC[C@@H](CNc1ccc(C(=O)N[C@@H](CCC(=O)O)C(=O)O)cc1)N2C=O [Folinic acid calcium salt] | 1 (inactive)
7 | Cc1ccc(-c2ncc(Cl)cc2-c2ccc(S(C)(=O)=O)cc2)cn1 [Etoricoxib] | 1 (inactive)
8 | CC(C)NCC(O)c1ccc(O)c(O)c1 (single isomer, unassigned; (+)) [(+) Isoproterenol-(+)-bitartrate salt] | 1.02 (inactive)
9 | Cc1ccc(S(=O)(=O)NC(=O)NN2CCCCCC2)cc1 [Tolazamide] | 1.04 (inactive)
10 | CCCCOc1ccc(C(=O)CCN2CCCCC2)cc1 [Dyclonine hydrochloride] | 0.921 (inactive)
11 | Cc1noc(NS(=O)(=O)c2ccc(N)cc2)c1C [Sulfisoxazole] | 0.939 (inactive)
12 | CC(C)NC[C@H](O)COc1ccc(CC(N)=O)cc1 [(S,-) Atenolol] | 1.01 (inactive)
13 | C[C@H](N)[C@H](O)c1cccc(O)c1 [Metaraminol bitartrate] | 0.968 (inactive)
14 | C=CC(N)CCC(=O)O (stereo not drawn) [Vigabatrin hydrochloride] | 1.02 (inactive)
15 | CN(C)CC/C=C1\c2ccccc2CSc2ccccc21 [Dosulepin hydrochloride] | 0.865 (inactive)
16 | NC[C@H]1O[C@H](O[C@H]2[C@H](O)[C@@H](O[C@H]3O[C@H](CO)[C@@H](O)[C@H](N)[C@H]3O)[C@H](N)C[C@@H]2N)[C@H](N)C[C@@H]1O [Tobramycin] | 0.0457 (active)
17 | CN(C)CCOC(c1ccc(Cl)cc1)c1ccccn1 (stereo not drawn) [Carbinoxamine maleate salt] | 1.08 (inactive)
18 | COC(=O)CCc1ccc(OCC(O)CNC(C)C)cc1 (stereo not drawn) [Esmolol hydrochloride] | 1.09 (inactive)
19 | NS(=O)(=O)c1cc(C(=O)O)cc(N2CCCC2)c1Oc1ccccc1 [Piretanide] | 1.06 (inactive)

Row | Structure (SMILES) | growth AUC normalised to DMSO control
20 | NC(CO)C(=O)NNCc1ccc(O)c(O)c1O (stereo not drawn) [Benserazide hydrochloride] | 1.05 (inactive)
21 | CCN1C(=O)NC(c2ccccc2)C1=O (stereo not drawn) [Ethotoin] | 1.01 (inactive)
22 | Oc1c(I)cc(Cl)c2cccnc12 [Clioquinol] | 1.03 (inactive)
23 | CCOC(=O)C1=C(C)NC(C)=C(C(=O)OC)C1c1cccc(Cl)c1Cl (stereo not drawn) [Felodipine] | 0.863 (inactive)
24 | Oc1c(Cl)cc(Cl)c2cccnc12 [Chloroxine] | 0.114 (active)
25 | O=C(N[C@H](CO)[C@H](O)c1ccc([N+](=O)[O-])cc1)C(Cl)Cl [Chloramphenicol] | 0.0445 (active)
26 | CN/C(=N\CCSCc1nc[nH]c1C)NC#N [Cimetidine] | 0.993 (inactive)
27 | Cc1cnc(C(=O)NCCc2ccc(S(=O)(=O)NC(=O)NC3CCCCC3)cc2)cn1 [Glipizide] | 0.995 (inactive)
28 | COc1ccc(CC2c3cc(OC)c(OC)cc3CC[N+]2(C)CCC(=O)OCCCCCOC(=O)CC[N+]2(C)CCc3cc(OC)c(OC)cc3C2Cc2ccc(OC)c(OC)c2)cc1OC (stereo not drawn) [Atracurium besylate] | 1.06 (inactive)
29 | Cc1cc(C(C)(C)CC(C)(C)C)ccc1OCCOCC[N+](C)(C)Cc1ccccc1 [Methyl benzethonium chloride] | 0.994 (inactive)
30 | CC(C)[C@H](N)C(=O)OCCOCn1cnc2c(=O)nc(N)[nH]c21 [Valacyclovir hydrochloride] | 0.99 (inactive)
31 | CN[C@H](CC(C)C)C(=O)N[C@H]1C(=O)N[C@@H](CC(N)=O)C(=O)N[C@H]2C(=O)N[C@H]3C(=O)N[C@H](C(=O)N[C@H](C(=O)O)c4cc(O)cc(O)c4-c4cc3ccc4O)[C@H](O)c3ccc(c(Cl)c3)Oc3cc2cc(c3O[C@@H]2O[C@H](CO)[C@@H](O)[C@H](O)[C@H]2O[C@H]2C[C@](C)(N)[C@H](O)[C@H](C)O2)Oc2ccc(cc2Cl)[C@H]1O [Vancomycin hydrochloride] | 1.01 (inactive)
32 | NS(=O)(=O)c1cc(Cl)c(Cl)c(S(N)(=O)=O)c1 [Dichlorphenamide] | 1.03 (inactive)
33 | CNS(=O)(=O)Cc1ccc2[nH]cc(CCN(C)C)c2c1 [Sumatriptan succinate] | 0.984 (inactive)
34 | CCOc1ccc(NC(C)=O)cc1 [Phenacetin] | 0.924 (inactive)
35 | O=c1[nH]c(=O)n([C@H]2C[C@H](O)[C@@H](CO)O2)cc1I [Idoxuridine] | 0.942 (inactive)
36 | Nc1nc(Cl)nc2c1ncn2[C@H]1C[C@H](O)[C@@H](CO)O1 [Cladribine] | 1.01 (inactive)
37 | CC(=O)OCC(=O)[C@@]1(O)CC[C@H]2[C@@H]3CCC4=CC(=O)CC[C@]4(C)[C@H]3[C@@H](O)C[C@@]21C [Cortisol acetate] | 1.02 (inactive)
38 | OC(c1cc(C(F)(F)F)nc2c(C(F)(F)F)cccc12)C1CCCCN1 (stereo not drawn) [Mefloquine hydrochloride] | 0.903 (inactive)
